CXXC DNA block – inhibitors of human MLL CXXC domain-DNA interaction | MLL-CXXC / FITC-HOXA9 DNA fluorescence polarization | hit rate 0.037% among 290,000 | Q03164 | Potency, µM (top dose mostly 115 µM), for the others: at the top dose activity change, negative = inhibition, actives largely listed as inhibitors; active = well fitted inhibition curve with a large enough effect in the polarisation, with a control signal flat, not every such curve was filed as active; inconclusive = small, poorly fitted or top-dose-only effect, or effect the other way, or a change in a side signal; inactive = no such curve, though single readings can be large or run the other way; the % refers to the polarisation; also: potency is read from the fitted curve at half-maximal effect
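Steps: dispense CXXC domain solution (7 uM) → pin compounds or unlabeled HOX-A9 DNA control → 5 min ambient → add FLSN-HOX-A9 solution (50 nM) → spin → 30 min ambient → fluorescence polarization. Tris pH 7.5/NaCl/DTT/BSA buffer.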
Menin-MLL FL inh – displaces fluorescein MLL peptide from human menin; Fluorescence polarization, fluorescein-MLL peptide displacement from menin; FP activity change, % at 61.4 µM; 290,000 tested, under 10 active; AID 1766; active = well fitted curve in the direction sought with a large enough effect in the polarisation, not every such curve was filed as active; inconclusive = small, poorly fitted or top-dose-only effect, or effect the other way, or a change in a side signal; inactive = no such curve, though single readings can be large or run the other way; the % refers to the polarisation; also: % of control where 0% means no effect
Menin-MLL TR inh – menin-MLL binding inhibition, Texas Red mutant peptide; hit rate 0.23% among 270,000; Potency, µM (doses to about 61.6 µM), for the others: at the highest dose FP activity change, negative = inhibition, hits mostly inhibitors; Menin + Texas Red MLL mutant peptide, fluorescence polarization; O00255; active = well fitted inhibition curve with a large enough effect in the polarisation, with a control signal flat, not every such curve was filed as active; inconclusive = small, poorly fitted or top-dose-only effect, or effect the other way, or a change in a side signal; inactive = no such curve, though single readings can be large or run the other way; the % refers to the polarisation; also: potency is read from the fitted curve at half-maximal effect; % of control where 0% means no effect
TRPV1 ag – activates the human vanilloid receptor TRPV1. Q8NER1. TRPV1-expressing cells, Fluo-8 calcium influx, agonist mode. activation, % at 8.33 µM. hit rate 0.19% among 320,000; in the data active = activation above about 80%; inconclusive = between about 30% and that limit; also: 0% is about no effect
Target sequence (Q8NER1 whole entry, looked up): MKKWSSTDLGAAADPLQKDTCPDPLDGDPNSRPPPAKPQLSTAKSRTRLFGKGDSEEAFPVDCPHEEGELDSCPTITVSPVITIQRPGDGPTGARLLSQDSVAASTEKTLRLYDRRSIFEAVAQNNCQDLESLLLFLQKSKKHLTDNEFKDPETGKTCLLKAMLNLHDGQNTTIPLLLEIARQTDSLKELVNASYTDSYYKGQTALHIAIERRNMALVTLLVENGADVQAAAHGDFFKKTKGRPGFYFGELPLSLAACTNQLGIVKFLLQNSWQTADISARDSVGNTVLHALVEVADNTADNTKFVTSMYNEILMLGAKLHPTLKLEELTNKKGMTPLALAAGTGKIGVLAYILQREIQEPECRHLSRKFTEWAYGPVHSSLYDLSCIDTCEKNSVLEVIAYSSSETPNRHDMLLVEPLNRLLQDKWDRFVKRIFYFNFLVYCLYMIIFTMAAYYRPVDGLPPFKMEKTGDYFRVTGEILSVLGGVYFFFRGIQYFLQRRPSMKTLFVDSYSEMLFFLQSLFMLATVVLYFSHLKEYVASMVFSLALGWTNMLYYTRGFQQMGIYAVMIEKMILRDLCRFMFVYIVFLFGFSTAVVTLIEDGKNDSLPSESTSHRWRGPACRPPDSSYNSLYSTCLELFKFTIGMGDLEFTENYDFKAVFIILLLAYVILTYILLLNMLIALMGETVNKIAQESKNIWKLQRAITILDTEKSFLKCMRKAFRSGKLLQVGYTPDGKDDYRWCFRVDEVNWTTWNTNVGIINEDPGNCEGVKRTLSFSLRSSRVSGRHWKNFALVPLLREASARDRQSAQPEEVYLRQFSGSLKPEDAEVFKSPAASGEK
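Cells expressing TRPV1 were dye-loaded with Fluo-8 and read kinetically: 10 s baseline, 3 min after compound (agonist portion), then 2 min after EC20 capsaicin (allosteric enhancer portion). Calcium-bound dye fluorescence at 480/520 nm.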
TRPV1 PAM – potentiators of human vanilloid receptor 1 (TRPV1) | potentiation, % at 8.33 µM | TRPV1-expressing cells, Fluo-8 calcium influx, capsaicin EC20 potentiation | Q8NER1 | hit rate 0.02% among 320,000; in the data active = potentiation above about 80%; inconclusive = between about 30% and that limit; also: 0% is about no effect
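TRPV1-expressing cells were cultured overnight at 35.5C and loaded with Fluo-8 calcium dye for 40 to 90 min at room temperature. After a 10 s baseline, compound was added and calcium influx was read kinetically for 3 min (ex 480/em 520 nm).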
Numbers without * were called inactive; ? = inconclusive; nt = no result shown; [ ] = remark or other dose. A selection: hits, their analogues and other compounds. The true share with any hit is near 0.32%.

SMILES	CXXC DNA block	Menin-MLL FL inh	Menin-MLL TR inh	TRPV1 ag	TRPV1 PAM
CC(C)[C@H](NC(=O)[C@H](CCCCN)NC(=O)[C@@H](NC(=O)[C@@H]1CCCN1C(=O)[C@H](CCCN=C(N)N)NC(=O)[C@H](CCCN=C(N)N)NC(=O)[C@H](CCCCN)NC(=O)[C@H](CCCCN)NC(=O)CNC(=O)[C@@H](NC(=O)[C@@H]1CCCN1C(=O)[C@@H](N)CCCCN)C(C)C)C(C)C)C(=O)N[C@@H](Cc1ccc(O)cc1)C(=O)N1CCC[C@H]1C(=O)O	nt	-14	?	nt	nt
COc1cccc(C2=Nn3c(nnc3-c3cc(OC)cc(OC)c3)SC2)c1	nt	0	2%	nt	nt
CC1CCN(C(=O)CSc2nc3ccccc3c(=O)n2Cc2ccc3c(c2)OCO3)CC1	-3%	2	1%	82*	-3
O=C(C1=C[C@H](c2ccccc2)C[C@H](OCc2ccc(CO)cc2)O1)N1CCN(Cc2ccccc2)CC1	-20%	3	?	?	-15
O=C(N/N=C\c1ccc(Cl)s1)c1ccc(Cn2cccn2)o1	3%	2	-7%	?	-23
COc1ccc(OC)c2sc(NC(=O)c3ccc(S(=O)(=O)N4CCOCC4)cc3)nc12	10%	0	18µM*	-2	-3
CC[C@H](C)[C@H](NC(=O)[C@@H](NC(=O)[C@@H](NC(=O)[C@H](CCC(=O)O)NC(=O)[C@H](CCC(=O)O)NC(=O)[C@H](CCC(=O)O)NC(=O)[C@H](C)NC(=O)[C@@H](N)CC(C)C)C(C)C)C(C)C)C(=O)N[C@@H](CCCNC(=N)N)C(=O)N[C@@H](CO)C(=O)N[C@@H](C)C(=O)N[C@@H](CC(N)=O)C(=O)N[C@@H](Cc1ccccc1)C(=O)N[C@H](C(=O)N[C@@H](CC(=O)O)C(=O)N[C@@H](CC(N)=O)C(=O)O)[C@@H](C)O	nt	-1	14%	nt	nt
CNC(=O)c1csc(-c2ccncc2)n1	-7%	-1	0%	2	-10
CN(C)S(=O)(=O)c1ccc(NC(=O)c2ccc3ncsc3c2)cc1	-7%	5	nt	80*	-21
CCCn1c(N2CCN(C(=O)Nc3ccc(Cl)cc3)CC2)nc2ccccc21	-3%	1	15%	81*	3
CCC(=O)Nc1ccc(C(=O)N/N=C/c2cccnc2)cc1	-2%	-2	-2%	-1	6
CCCCCCCCCCCCCCCCSCC(COC)COP(=O)([O-])OCC[N+](C)(C)C (configuration not stated)	nt	-1	-11%	nt	nt
N#Cc1ccc(S(=O)(=O)N2CCCN(c3ccc(C(F)(F)F)cn3)CC2)cc1	-9%	0	nt	81*	-25
Cc1ccc(/C=C/C2=CC3(C)CC2(C)C(c2ccc(C)cc2)CC3=O)cc1 (configuration not stated)	nt	-2[11.7 µM]	10µM*	nt	nt
CC(C)C[C@H](NC(=O)[C@H](CCCCN)NC(=O)CNC(=O)[C@H](CC(C)C)NC(=O)[C@@H](NC(=O)[C@@H]1CSSC[C@H](N)C(=O)N[C@@H](CO)C(=O)N[C@@H](CC(N)=O)C(=O)N[C@@H](CC(C)C)C(=O)N[C@@H](CO)C(=O)N[C@@H]([C@@H](C)O)C(=O)N1)C(C)C)C(=O)N[C@@H](CO)C(=O)N[C@@H](CCC(N)=O)C(=O)N[C@@H](CCC(=O)O)C(=O)N[C@@H](CC(C)C)C(=O)N[C@@H](Cc1cnc[nH]1)C(=O)N[C@@H](CCCCN)C(=O)N[C@@H](CC(C)C)C(=O)N[C@@H](CCC(N)=O)C(=O)N[C@H](C(=O)N[C@@H](Cc1ccc(O)cc1)C(=O)N1CCC[C@H]1C(=O)N[C@@H](CCCNC(=N)N)C(=O)N[C@H](C(=O)N[C@@H](CC(N)=O)C(=O)N[C@H](C(=O)NCC(=O)N[C@@H](CO)C(=O)NCC(=O)N[C@H](C(=O)N1CCC[C@H]1C(N)=O)[C@@H](C)O)[C@@H](C)O)[C@@H](C)O)[C@@H](C)O	nt	-6	-14%	nt	nt
CCc1ccc(NC(=O)CNCc2ccc(OC)c(OC)c2)cc1	-14%	-1	?	85*	-17
Cc1ccc(NC(=O)c2cnc3ccccc3n2)cc1C	-24%	-1	nt	84*	-12
O=C(CCc1ccccc1)N1CCCC(Nc2ccc(F)cc2)C1 (configuration not stated)	-3%	-1	18%	87*	16
C=C[C@@]1(C)CC[C@H]2C(=CC[C@@H]3[C@]2(C)CCC[C@@]3(C)C(=O)O)C1	nt	-6	-4%	nt	nt
COc1cccc(-c2nnc3n2N=C(c2ccc(OC)cc2OC)CS3)c1	nt	4	?	nt	nt
O=C(Nc1ccc(N2CCCCCC2)cc1)c1cccc(S(=O)(=O)N2CCOCC2)c1	nt	nt	nt	87*	-2
CC(C)C[C@H](NC(=O)CNC(=O)[C@H](C)NC(=O)[C@H](CC(C)C)NC(=O)[C@H](CCCNC(=N)N)NC(=O)[C@H](Cc1cnc[nH]1)NC(=O)[C@@H](NC(=O)[C@@H](N)C(C)C)[C@@H](C)O)C(=O)N[C@@H](CC(C)C)C(=O)N[C@@H](CO)C(=O)N[C@@H](CCCNC(=N)N)C(=O)N[C@@H](CO)C(=O)NCC(=O)NCC(=O)N[C@H](C(=O)N[C@H](C(=O)N[C@@H](CCCCN)C(=O)N[C@@H](CC(N)=O)C(=O)N[C@@H](CC(N)=O)C(=O)N[C@@H](Cc1ccccc1)C(=O)N[C@H](C(=O)N1CCC[C@H]1C(=O)N[C@H](C(=O)N[C@@H](CC(N)=O)C(=O)N[C@H](C(=O)NCC(=O)N[C@@H](CO)C(=O)N[C@@H](CCCCN)C(=O)N[C@@H](C)C(=O)N[C@@H](Cc1ccccc1)C(N)=O)C(C)C)[C@@H](C)O)C(C)C)C(C)C)C(C)C	nt	-1	-1%	nt	nt
Cc1cc(NC(=O)c2ccc3c(c2)OCO3)ccc1NC(=O)c1ccccc1	22%	2	?	0	2
Cc1cc(C)c(S(=O)(=O)NCCn2c(C)cc3ccccc32)c(C)c1	8%	-20	?	0	?
C=CCOc1ccc(/C=C2\SC(N3CCCCC3)=NC2=O)cc1	0%	4	-4%	82*	14
CC(=O)Oc1ccc(C(=O)Nc2ccc(C3(C#N)CCCC3)cc2)cc1	46%	0	?	0	86*
CC(=O)c1cc(-c2ccc(F)cc2)n(CCC(=O)Nc2cccnc2)c1C	-1%	2	1%	81*	-26
COc1ccc(-c2nnc3n2N=C(c2ccccc2OC)CS3)cc1OC	nt	3	-17%	nt	nt
CCCN1C(=O)c2cccc3c(N4CCCCC4)ccc(c23)C1=O	?	?	6%	17	-6
COC(=O)c1ccc(C(=O)N2CCCC(Nc3ccc(C(C)C)cc3)C2)nc1 (configuration not stated)	18%	nt	nt	83*	2

Source: PubChem
